From PubChem BioAssay (NCATS) come the findings set out here.

SMILES strings stand for the structures. Inconclusive results are not listed. Calls of active or inactive are those of the source. Calls follow the shape of the dose curve; as a rule, active = well fitted inhibition curve with a large enough effect; inconclusive = small, poorly fitted or top-dose-only effect; inactive = no such curve, though single readings can be large or run the other way.
% is scaled to controls: 0 for no effect and ±100 for the full control effect; potency is read from the fitted curve at half-maximal effect.

For this experiment, the target named is Cytochrome P450 3A4 (Homo sapiens) (UniProt P08684). Kind of experiment: qHTS Assay for Inhibitors and Substrates of Cytochrome P450 3A4 (AID 884). Also: nearly all actives have a fitted effect of over 50% in size. As to conditions: recombinant CYP3A4, Luciferin-PPXE luminescence; series mostly up to 57.1 µM; activity change, negative = inhibition: at the top concentration. The protocol: NIH Molecular Libraries Screening Centers Network [MLSCN]
Chain of Cytochrome P450 3A4 (Homo sapiens) (P08684 whole entry, looked up): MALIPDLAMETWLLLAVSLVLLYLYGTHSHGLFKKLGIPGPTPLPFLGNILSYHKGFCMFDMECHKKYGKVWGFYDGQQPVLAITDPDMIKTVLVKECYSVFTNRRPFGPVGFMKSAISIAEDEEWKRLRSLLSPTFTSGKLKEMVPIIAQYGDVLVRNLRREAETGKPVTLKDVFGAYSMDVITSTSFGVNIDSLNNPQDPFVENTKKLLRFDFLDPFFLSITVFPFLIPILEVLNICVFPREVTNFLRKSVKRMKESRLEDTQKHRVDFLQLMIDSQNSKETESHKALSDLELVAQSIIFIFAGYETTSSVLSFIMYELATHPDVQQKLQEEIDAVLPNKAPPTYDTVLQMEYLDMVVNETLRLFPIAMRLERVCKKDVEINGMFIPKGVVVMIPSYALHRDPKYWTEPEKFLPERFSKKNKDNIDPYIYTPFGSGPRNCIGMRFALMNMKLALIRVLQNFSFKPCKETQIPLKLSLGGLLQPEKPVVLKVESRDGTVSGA
NIH Chemical Genomics Center [NCGC]
The P450 gene superfamily is involved in the metabolism and clearance of xenobiotics. This assay used human CYP3A4 to measure the dealkylation of luciferin-6' phenylpiperazinylyl (Luciferin-PPXE; […]) to luciferin. The luciferin is then measured by luminescence after the addition of a luciferase detection reagent. Luciferin-PPXE concentration in the assay was equal to its KM for CYP3A4. Inhibitors and some substrates limit the production of luciferin, and decrease measured luminescence.
NCGC Assay Protocol Summary:
Two uL of enzyme and substrate mix (final concentrations: 20nM CYP3A4, 25uM Luciferin-PPXE, 200mM KPO4) were dispensed into a white, solid bottom 1536-well microtiter plate. 23nL of compound was transferred by a pin tool. The plate was incubated at RT for 10 min. Two uL of an NADPH regeneration solution (Promega supplied reagent) was dispensed and the reaction was allowed to continue for 60 min at RT. Then the reaction was stopped by reconstituted luciferin detection buffer. After another 20 min of incubation the plate was read on the ViewLux (Perkin Elmer) at 60 sec exposure and 2x2 binning. This protocol was carried out with Promega-Glo reagents and further information can be found at http://www.promega.com/tbs/tb325/tb325.pdf. Data were normalized to the to AC100 inhibition (57 uM ketoconazole).
Keywords: P450, CYP3A4, Luciferase, MLSMR, MLSCN, NIH Roadmap, qHTS, NCGC
(In qHTS, concentration-response curves come from the screen itself.)
Take `COC(=O)[C@@H]1C[C@H]2CC[C@H](O)C[C@H]2N1Cc1ccc(N2CCN(C)CC2)cc1`: the “activity change, negative = inhibition” value is -20.9% (inactive).

Consider `CCC1=C(OC(=O)N(CC)CC)N2C(=O)OC(=NCC(=O)OC)[C@]2(C)[C@H]2C1=CC[C@H]1C(=O)N(CC)C(=O)[C@H]12`, for which the Potency was 6.31 µM (active).

On to `COC(=O)c1ccc(C23CC4(C2)[C@H](CN(Cc2cccnc2)[C@@H]4c2ccccc2)C3c2ccc(C(F)(F)F)cc2)cc1` (stereo not given in full), for which the Potency was 5.01 µM (active).

Take `c1ccc(C2[C@H]3CN(Cc4cccnc4)[C@H](c4ccccc4)C34CC2(c2ccccc2)C4)cc1` (stereo not given in full): the Potency was 1.58 µM (active).

For `COC(=O)c1cccc(C23CC4(C2)[C@H](CN(Cc2cccnc2)[C@@H]4c2ccccc2)C3c2ccc(C(F)(F)F)cc2)c1` (stereo not given in full), the Potency was 2.51 µM (active).

`CC(=O)OCC1OC(C#CCCc2ccccc2)C=CC1OC(C)=O` (stereo not given): the Potency was 3.16 µM (active).

For `Cc1ccc(S(=O)(=O)N[C@H]2COC(=O)CC=C[C@@H](C)[C@H]3C=C[C@H](O)[C@@H](COC(=O)CC=C[C@H]2C)O3)cc1`, the Potency is 3.16 µM (active).

With `Cc1csc(B(O)O)c1`, the “activity change, negative = inhibition” value was -26.3% (inactive).

For `CC(=O)OC[C@@H]1O[C@@H](O/N=C2/C[C@@H](O)[C@@H](O)[C@@H]3[C@@H]4C(=O)N(Cc5ccc6c(c5)OCO6)C(=O)[C@H]4CC[C@H]23)[C@H](OC(C)=O)[C@H](OC(C)=O)[C@@H]1OC(C)=O`, the Potency is 5.01 µM (active).

Regarding `CCC1=C(OC(=O)N(CC)CC)N2C(=O)OC(=NCCc3c[nH]c4ccccc34)[C@]2(Cc2ccccc2)[C@H]2C1=CC[C@H]1C(=O)N(CC(=O)OC)C(=O)[C@H]12`, the Potency is 2.51 µM (active).

With `CC(=O)OCC1OC(C#Cc2ccc(C)cc2C)C=CC1OC(C)=O` (stereo not given), the Potency is 3.16 µM (active).

As for `O=C(O)c1cc(-c2ccco2)nc2ccccc12`, the “activity change, negative = inhibition” value was -26.4% (inactive).

Consider `COC(=O)[C@@H]1C[C@@H]2CC[C@@H](O)C[C@@H]2N1Cc1ccc(Cl)cc1`, for which the Potency is 15.8 µM (active).

Turning to `C=CCOC(=O)C(C(C)=O)C(NC(=O)OC)c1cccs1` (stereo not given), the Potency was 3.16 µM (active).

For the compound `COc1ccc(O[C@H]2C=C[C@@H](c3ccccc3)O[C@H]2COC(=O)CC/C(C)=N\OC[C@@H](O)[C@H]2O[C@H]3OC(C)(C)O[C@H]3[C@@H]2O)cc1`, the Potency was 3.98 µM (active).

Turning to `CNC(=O)[C@H](C)/C=C/C(NC(=O)OCc1ccccc1)c1ccc(C(=O)OC)cc1` (stereo not given in full), the Potency is 7.94 µM (active).

In the case of `O=[N+]([O-])c1ccccc1S(=O)(=O)NCC1CCC(CNCC2CCc3ccccc3C2)CC1` (stereo not given), the “activity change, negative = inhibition” value is -1.89% (inactive).

As to `COC(=O)c1ccc(C(NC(=O)OCc2ccccc2)/C(C)=C/[C@@H](C)C(=O)NCCN2CCOCC2)cc1` (stereo not given in full), the Potency is 3.16 µM (active).

As to `Cc1cc(CNC(=O)C(C)Cc2ccccc2)nn1C` (stereo not given), the Potency is 10 µM (active).

Turning to `COC(=O)c1ccc(C(NC(=O)OCc2ccccc2)/C(C)=C/[C@@H](C)C(=O)Nc2ccc(OC)cc2)cc1` (stereo not given in full), the Potency was 2.51 µM (active).

Regarding `COc1cccc(-c2cc(=O)c3ccc(OC)cc3o2)c1`, the Potency was 7.94 µM (active).

Take `CC(C)NC(=O)[C@@H]1C[C@H]1[C@@H](NC(=O)OCc1ccccc1)c1ccccc1`: the Potency was 3.98 µM (active).

Consider `O=C(O)c1cc(C(F)(F)F)nc2c(C(F)(F)F)cccc12`, for which the “activity change, negative = inhibition” value was -26% (inactive).

Take `CCCNC(=O)OC[C@@H]1O[C@H](CCO/N=C(\C)CCN2CCCCc3nc(C)c(C)cc32)C=C[C@@H]1Oc1ccc(OC)cc1`: the Potency is 3.16 µM (active).

Consider `COC(=O)c1ccc(C(NC(=O)OCc2ccccc2)/C(=C/[C@@H](C)C(=O)NCc2ccc(-c3ccccc3)cc2)c2cccnc2)cc1` (stereo not given in full), for which the Potency was 0.794 µM (active).

As for `O=C1/C(=C/c2ccccc2)Oc2ccccc21`, the activity change, negative = inhibition is -8.26% [at 11.4 µM] (inactive).

As to `CNC(=O)C1(C)C=CCN1C(=O)OC` (stereo not given), the “activity change, negative = inhibition” value is -12.1% (inactive).

`CC(=O)OC[C@H]1O[C@@H](O/N=C(\C)CCC(=O)OC[C@@H]2O[C@H](C#Cc3ccccc3)C=C[C@@H]2Oc2ccc(C)cc2)[C@H](OC(C)=O)[C@@H](OC(C)=O)[C@H]1OC(C)=O`: the Potency was 3.16 µM (active).

Regarding `Cc1cccc(-c2cc(=O)c3cc(C)ccc3o2)c1`, the Potency is 3.98 µM (active).

As for `CC(=O)OCC1OC(C#CCCCc2ccccc2)C=CC1OC(C)=O` (stereo not given), the Potency was 3.98 µM (active).

In the case of `CCC1=C2CC[C@H]3C(=O)N(CC)C(=O)[C@H]3[C@H]2[C@@]2(Cc3ccccc3)C(=O)N(CCOC)C(=O)N2C1=O`, the Potency is 15.8 µM (active).

Consider `CCOC(=O)OCC1OC(C#Cc2ccccc2)C=CC1OC(=O)OCC` (stereo not given), for which the Potency is 3.98 µM (active).

`COC(=O)NC(c1ccccc1)C(C#N)C(=O)OC` (stereo not given): the activity change, negative = inhibition is -16.5% [at 11.4 µM] (inactive).

With `CC1(C(=O)NCc2ccccn2)C=CCN1C(=O)c1ccccc1` (stereo not given), the “activity change, negative = inhibition” value is -16.5% (inactive).

Take `CC(=O)c1ccc(C2C=CC(O)C(CO)O2)cc1` (stereo not given): the activity change, negative = inhibition is -3.24% [at 11.4 µM] (inactive).

Consider `COC(=O)c1ccc(C(NC(=O)OCc2ccccc2)/C(F)=C/[C@@H](C)C(=O)NCc2cc(C)on2)cc1` (stereo not given in full), for which the Potency is 2.51 µM (active).

As to `CCCNC(=O)OC[C@H]1O[C@@H](CCO/N=C2/[C@H]3O[C@@H]3[C@@H](O)[C@H]3[C@H]2CCn2c(=O)n(-c4ccccc4)c(=O)n23)C=C[C@@H]1Oc1ccc(OC)cc1`, the Potency was 3.16 µM (active).

In the case of `CCCCNC(=O)C(c1ccc(OCC(=O)OC)c(C(=O)OC)c1)N(Cc1ccccn1)C(=O)CCCCCN1C(=O)NC(c2ccc(-c3ccccc3)cc2)C(C(=O)OCc2ccccc2)=C1C` (stereo not given), the Potency is 7.94 µM (active).

As to `COCCNC(=O)C1(C)C=CCN1C(C)=O` (stereo not given), the “activity change, negative = inhibition” value was -27% (inactive).

Regarding `C=CC[C@@H]1C=C[C@H](O/N=C(\C)CCN2CCCc3nc(C)c(C)cc32)[C@H](CO)O1`, the Potency was 2.51 µM (active).
